The text below walks through data of PubChem BioAssay AID504332 (National Center for Advancing Translational Sciences (NCATS), 2011).

“And” between values parts separate entries of the source, which are not always exact repeats. Equal entries are not always repeated. Among all 350,000 compounds or so, about 31,000 (8.9%) were called active. Inconclusive results (about 15%) are left out. Calls follow the shape of the dose curve; as a rule, active = well fitted inhibition curve with a large enough effect; inconclusive = small, poorly fitted or top-dose-only effect; inactive = no such curve, though single readings can be large or run the other way. The entries come from a sample that favours actives as a whole. Entries that show only a call come without a potency. Some compounds were tested as several samples or in several runs, with calls that do not always agree.
Potency is read from the fitted curve at half-maximal effect.

In the test the target is Histone-lysine N-methyltransferase EHMT2 (Homo sapiens) (UniProt Q96KQ7). The test can be described thus: qHTS Assay for Inhibitors of Histone Lysine Methyltransferase G9a. Also: nearly all actives have a fitted effect of over 75% in size. The conditions noted are these: G9a H3K9 monomethylation, AlphaScreen, 2 h; series mostly up to 59 µM. The gist of the method: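 Quantitative HTS format: methyltransferase activity on a biotin-tagged H3K9 peptide is measured by AlphaScreen, using a rabbit anti-monomethyl-H3K9 antibody with streptavidin donor and anti-IgG acceptor beads. Final levels are 20 nM enzyme, 500 nM peptide, 20 uM SAM; 2 h RT.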
Chain of Histone-lysine N-methyltransferase EHMT2 (Homo sapiens) (Q96KQ7 913-1193 limits assumed): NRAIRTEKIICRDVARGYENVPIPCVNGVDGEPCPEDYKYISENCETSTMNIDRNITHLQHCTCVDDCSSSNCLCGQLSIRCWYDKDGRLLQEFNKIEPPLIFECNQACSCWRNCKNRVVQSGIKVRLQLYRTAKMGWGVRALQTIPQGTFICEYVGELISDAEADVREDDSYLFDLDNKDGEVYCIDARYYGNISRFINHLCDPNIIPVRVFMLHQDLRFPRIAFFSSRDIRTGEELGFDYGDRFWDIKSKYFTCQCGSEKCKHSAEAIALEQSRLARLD
Regarding `Cc1ccc(NC(=O)N2CCC(c3nc4c(nnn4Cc4c(F)cccc4Cl)c(=O)[nH]3)CC2)cc1`, the activity, negative = inhibition was -23.2% [at 102 µM] (inactive).

In the case of `CCc1ccccc1S(=O)(=O)Cc1ccc(C(=O)NCCc2ccccc2)o1`, the Potency entry was “inactive”.

As for `Cc1ccc(-n2c(N)c(C(=O)N3CCOCC3)sc2=S)c(C)c1`, the Potency is 7.94 µM (active).

Consider `Cc1ccc(Cl)cc1N1CCN(C(=O)c2cnc3c(-c4ccc(F)cc4)c(C)nn3c2C)CC1`, for which the Potency result was “inactive”.

For `COc1ccc(CNC(=O)C(Cc2ccccc2)n2cccc2)cc1` (configuration not stated), the Potency result was “inactive”.

For `COc1ccc(OC)c(-c2csc(NC(=O)COC(=O)C3CC3)n2)c1`, the Potency result was “inactive”.

As to `CN(C)C(=O)COC(=O)c1cccc(S(=O)(=O)N2CC3(C)CC2CC(C)(C)C3)c1` (configuration not stated), the Potency entry is “inactive”.

For the molecule `COc1ccccc1-c1nc(C#N)c(N2CCC(C(N)=O)CC2)o1`, the Potency result was “inactive”.

With `Cc1ccc(NC(=O)Cc2ccc(NC(=O)N3CCCCc4ccccc43)cc2)cc1`, the Potency result is “inactive”.

For `CCOC(=O)c1cccc(NC(=O)c2cc(S(=O)(=O)N3CCCC(C)C3)cn2C)c1` (configuration not stated), the Potency result was “inactive”.

Turning to `O=C(Nc1ccccc1)Nc1nc2ccccc2s1`, the Potency result was “inactive”.

Consider `CCCCOc1ccc(CN2C(=O)C(=O)c3cc(Br)cc(C)c32)cc1OC`, for which the Potency was 6.31 µM (active).

Regarding `CNS(=O)(=O)c1ccc(C(=O)NCC(=O)NCCc2ccc3c(c2)OCCO3)cc1`, the activity, negative = inhibition is -2.43% [at 12.7 µM] (inactive).

In the case of `Cc1cc(C)c(OCC(=O)N/N=C/c2ccco2)c(C)c1`, the Potency entry is “inactive”.

Take `CC(C)(C)c1ccc(Oc2ccc(N)cc2)cc1`: the Potency was 50.1 µM (active).

`COc1ccc(NC(=O)CN(C)C(=O)Cc2coc3cc(C)c(C)cc23)cc1`: the Potency was 50.1 µM (active).

Consider `CCc1ccc(C2C(C(=O)Nc3ccccc3)=C(C)Nc3c(C(=O)Nc4ccc(C)cc4)cnn32)cc1` (configuration not stated), for which the Potency entry is “inactive”.

Consider `CC(NC(=O)CCc1cn(Cc2ccccc2Cl)c2ccccc12)c1ccccc1` (configuration not stated), for which the Potency result is “inactive”.

With `Cc1ccccc1CNC(=O)Cn1c(C)c2cnn(-c3ccccc3)c(=O)c2c1C`, the Potency entry is “inactive”.

For the molecule `COc1cc(/C=N/NC(=O)c2ccc(N3CCCC3=O)cc2)ccc1O`, the Potency result is “inactive”.

As to `Nc1nc(Nc2ccccc2)nc(NCCO)c1[N+](=O)[O-]`, the Potency result is “inactive”.

On to `CCOC(=O)c1cc2c(=O)n3ccccc3nc2n(CC2CCCO2)c1=NC(=O)c1ccccc1F` (configuration not stated), for which the Potency result was “inactive”.

Turning to `CCCOC(=O)Nc1sc2c(c1C(=O)OCC)CCC2`, the Potency result was “inactive”.

As for `COC(=O)[C@H]1[C@H]2C[C@H]3c4[nH]c5ccccc5c4CCN3C[C@@H]2CC[C@@H]1O`, the Potency entry was “inactive and 12.6 µM (active)”.

Regarding `Cc1ccc2nc(/C(C#N)=C/c3ccccc3F)[nH]c2c1`, the Potency result is “inactive”.

Regarding `CCOC(=O)c1cnc2c(C)cc(C)cc2c1Nc1ccc(N2CCOCC2)cc1`, the Potency is 10 µM (active).

With `CCOC(=O)c1c(NC(=O)/C(C#N)=C/c2ccccc2)sc2c1CCC2`, the Potency entry was “inactive”.
